Experimental data: PubChem BioAssay AID504861 (Broad Institute, 2011)
Hit rate of the full screen: of about 1,200 compounds, about 290 (24%) were called active. About 3% were inconclusive and are not listed.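 Rule for the calls: active = compounds lowering cell viability signal with fitted half-maximal concentration at most ten times their highest tested concentration; inconclusive = flat fit with 30 to 70% signal loss, or poor fit; inactive = the rest.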 Not all results are given here. Entries with a potency or affinity are not part of this list.

Assay: cytotoxicity in HEK293T cells – cell-based, CellTiter-Glo luminescence, cherry-picks, cytotoxicity control for LMP1 NF-kB inhibitor project, dose response (AID 504861)
Details: HEK293T viability, CellTiter-Glo ATP luminescence, 48 h; series mostly up to 26 µM; activity change, negative = cytotoxicity: at the top concentration

Structure (SMILES)	activity change, negative = cytotoxicity
Cc1cccc(Cn2cc(SCC(=O)Nc3nccs3)c3ccccc32)c1	8.72% (inactive)
O=C1/C(=C/c2cccnc2)SC(=S)N1Cc1ccco1	5.5% (inactive)
CCOc1ccc(-c2nc(CSCC(=O)NCc3ccco3)c(C)o2)cc1	4.12% (inactive)
CCOC(=O)c1ccc(NC(=S)N2CCSC2c2ccc(OC)cc2)cc1 (centres undefined)	8.51% (inactive)
Cc1ccc(/C=C/C(=O)C2C(=O)c3ccccc3C2=O)cc1	3.89% (inactive)
Cc1ccc(C(=O)NCCc2cccs2)cc1	-6.71% (inactive)
Cc1cc(C)n(C2CCCCC2OC(=O)c2ccccc2F)n1 (centres undefined)	7.27% (inactive)
CNC(=S)Nc1ccc2nc(C)c(C)nc2c1	1.31% (inactive)
Cc1cc(=O)[nH]c(N=N/C(=N/Nc2ccccc2C)c2ccccc2)n1	0.611% (inactive)
O=C(Nc1ccc(Br)cc1)C1CC(O)CN1C(=O)OCc1ccccc1 (centres undefined)	6.89% (inactive)
O=C(O)CCc1nc(-c2ccc(Cl)cc2)no1	12.4% (inactive)
Cn1c(-c2ccccc2)cnc1SCC(=O)N1CCCCC1	3.75% (inactive)
NC(=O)c1sc2nc3c(c(-c4cccs4)c2c1N)CCCCC3	-1.65% (inactive)
O=C(N/N=C/c1cccnc1)c1cc(-c2cccs2)nc2ccccc12	-0.968% (inactive)
O=C(CN1C(=O)c2ccccc2C1=O)NNC1=NS(=O)(=O)c2ccccc21	6.87% (inactive)
COc1ccc(-n2nc(C(=O)c3cccs3)cc(-c3nc4ccccc4[nH]3)c2=N)cc1	-3.71% (inactive)
O=C(Nc1nnc(N2CCCCCC2)s1)c1cc(-c2ccc(Br)cc2)on1	4.97% (inactive)
Cc1ccccc1N(C(=O)c1snc(C(N)=O)c1N)C(C(=O)NC1CCCCC1)c1ccc(O)cc1 (centres undefined)	1.86% (inactive)
Cc1cc(NC(=O)c2ccc3c(c2)OCCO3)no1	7.18% (inactive)
CSc1nc2cc3c(cc2n1C(=O)c1ccc(C)cc1)OCCO3	1.34% (inactive)
C/C(=N\Nc1ccc(C(F)(F)F)cc1[N+](=O)[O-])C(C)C	0.008% (inactive)
Nc1ccccc1SC1CC(=O)N(c2ccccc2Cl)C1=O (centres undefined)	-4.97% (inactive)
Cc1cccc(Nc2nc(Cl)ncc2F)c1C	10.1% (inactive)

Structure (SMILES)	activity change, negative = cytotoxicity
Cc1ccnc(SCCn2c(N3CCN(c4ccccc4)CC3)nc3c2c(=O)[nH]c(=O)n3C)n1	17.5% (inactive)
O=C(NCCCN1CCCCC1)c1ccc2c(c1)NC(=O)c1ccccc1S2	7.92% (inactive)
COc1ccc(-c2cc3nc(-c4ccccc4)cc(N4CCCC(O)C4)n3n2)cc1 (centres undefined)	14.7% (inactive)
O=C(N/C(=C/c1ccc(Br)cc1)C(=O)N1CCOCC1)c1ccc(Br)o1	7.11% (inactive)
COc1cccc(-c2nc(NCc3ccccc3)c3ccccc3n2)c1O	3.06% (inactive)
O=C(NCCc1ccccc1)c1ccc2nccnc2c1	1.28% (inactive)
O=C(Nc1ccc(Cl)c(Cl)c1)Nc1nc(-c2ccccc2)cs1	0.564% (inactive)
CCc1ccccc1N(CC(=O)NCc1ccco1)C(=O)c1snc(C(N)=O)c1N	9.6% (inactive)
CCn1c2ccccc2c2cc(NC(=O)c3ccccc3-c3ccccc3C(=O)O)ccc21	8.33% (inactive)
CCN(CC)Cc1cc(Nc2ccnc3cc(Cl)ccc23)ccc1O	-8.16% (inactive)
O=S(=O)(c1ccc2c(c1)C(=NO)c1cc(S(=O)(=O)N3CCCCC3)ccc1-2)N1CCCCC1	-11.5% (inactive)
Nc1nc(N)nc(-c2cc(Cl)ccc2Cl)n1	1.65% (inactive)
CCCc1cc(=O)c2c(O)ccc(OC)c2o1	-0.442% (inactive)
CC1CCC(NC(=O)CC2Oc3ccccc3NC2=O)CC1 (centres undefined)	11.5% (inactive)
O=S(=O)(c1ccccc1)N1CCN(c2cc(-c3ccccc3)nc3ncnn23)CC1	-3.34% (inactive)
Cn1cccc1CC(=O)NNC(=S)Nc1ccccc1Cl	5.13% (inactive)
COc1ccccc1NC(=O)C(=O)N/N=C(\C)CC(=O)Nc1ccccc1C(F)(F)F	3.35% (inactive)
CC(C)(C)n1nc(-c2ccc(F)cc2)c2c(N)ncnc21	1.55% (inactive)
CCc1nnc(NC(=O)c2cc(S(=O)(=O)N3CCN(CC)CC3)ccc2Cl)s1	29% (inactive)
COc1ccc(CCC(=O)Nc2ccc(C)c([N+](=O)[O-])c2)cc1	-8.9% (inactive)
CN(C)S(=O)(=O)c1cccc(NC(=O)c2n[nH]c(=O)c3ccccc23)c1	12.4% (inactive)
CCc1ccc(-c2nnn(CCC(=O)OC)n2)cc1	11.4% (inactive)
Cc1ccc(C(=O)Nc2cccc(C(=O)N/N=C/c3ccccc3F)c2)cc1	2.62% (inactive)

Structure (SMILES)	activity change, negative = cytotoxicity
Oc1cccc(/C=N/NC(=S)NCCN2CCOCC2)c1O	-11% (inactive)
COc1ccccc1C1(CC(=O)O)CCOC(C)(C)C1 (centres undefined)	10.4% (inactive)
CCCN1C(=O)C2(SC(NC(C)=O)=NN2C(C)=O)c2cc(C)cc(C)c21 (centres undefined)	5.8% (inactive)
COc1ccc(OC)c2c1sc(=NC(=O)c1ccco1)n2C	4.28% (inactive)
Cc1ccc(NC(=S)Nc2cccc(S(=O)(=O)Nc3c(C)n(C)n(-c4ccccc4)c3=O)c2)cc1	9.45% (inactive)
Cc1ccc(C)c(S(=O)(=O)N2CCN(C(=O)c3ccc(C)s3)CC2)c1	-9.08% (inactive)
O=C(Cn1ccc(C(F)(F)F)n1)Nc1cccc(S(=O)(=O)N2CCCCC2)c1	3.77% (inactive)
Cc1ccc(S(=O)(=O)N[C@H](C(=O)N2CCC(C(=O)N[C@@H](CC(=O)O)C(=O)O)CC2)C(C)C)cc1	-4.38% (inactive)
C=CCn1c(C)c(C(C)=O)c(N2CCN(C(c3ccccc3)c3ccccc3)CC2)nc1=S	-5.9% (inactive)
COC(=O)c1ccc(COc2ccccc2/C=C/C(=O)c2ccc(OCC(=O)O)cc2)cc1	5.12% (inactive)
COc1ccccc1OCc1ccc(C(=O)c2ccccc2)cc1	10.3% (inactive)
COc1cccc(C(=O)N2CCN(c3nc4cc(C)cc(C)c4cc3C#N)CC2)c1	8.25% (inactive)
Cc1ccc(N2CCN(C3=NC(=O)/C(=C\c4cn[nH]c4-c4ccccc4)S3)CC2)cc1	4.77% (inactive)
Cc1cnc(NC(=O)c2ccc(OCC3CCCO3)cc2)s1 (centres undefined)	-1.67% (inactive)
O=C(CSc1nnc(NC(=O)c2ccc3c(c2)OCO3)s1)NCc1ccco1	0.231% (inactive)
COc1ccc(C(=O)N(CN2CCCC2=O)c2cc(C)on2)cc1OC	-6.13% (inactive)
COc1ccc(/C=C\C(=O)NCc2ccc3c(c2)cc(C)n3C)cc1OC	3.26% (inactive)
O=C(C[n+]1ccccc1)N/N=C/c1ccc(O)cc1	2.54% (inactive)
CCCCNC(=S)Nc1ccc([N+](=O)[O-])cc1	-12.9% (inactive)
O=C(CCN1CCC(c2ccccc2)C1)c1ccc2c(c1)OCCO2 (centres undefined)	-1.97% (inactive)
CC(=O)Nc1ccc(OCCCNC(=O)c2c(-c3ccccc3)noc2C)cc1	-1.68% (inactive)
CC(C)c1ccc(OCc2cccc(C(=O)N/N=C/c3cccnc3)c2)cc1	1.92% (inactive)
O=C(CCc1ccccc1Cl)N1CCN(S(=O)(=O)c2ccccc2)CC1	5.52% (inactive)
